Vaccinia mCherry = vaccinia inhibition (mCherry reporter) | Vaccinia virus mCherry reporter infection, fluorescence | Potency, µM (doses to about 36.5 µM), inactives show at the highest dose activity change, negative = inhibition, hits mostly inhibitors | 310,000 tested, 0.63% active | AID 720579; calls by dose curve; tested in A549 cells; note: potency is the fitted concentration of half-maximal effect; % is set by controls: 0 for no effect and ±100 for the full control effect; nearly all actives have a fitted effect of over 35% in size
Marburg entry inh = blocks Marburg virus binding to or entry into cells. Marburg virus pseudotyped entry inhibition, cell reporter. Potency, µM (highest dose often 37.8 µM), without a hit: at the highest dose activity change, negative = inhibition, hits mostly inhibitors. 300,000 tested, 1.8% active. AID 540276; calls by dose curve; tested in HEK293 cells; note: potency is the fitted concentration of half-maximal effect; % is set by controls: 0 for no effect and ±100 for the full control effect
VACV Venus inh = inhibitors of vaccinia virus (Venus reporter) | Vaccinia virus Venus reporter expression, fluorescence | Potency, µM (series often up to 36.5 µM), without a hit: top-dose activity change, negative = inhibition, hits mostly inhibitors | 330,000 tested, 0.46% active; calls by dose curve; tested in A549 cells; note: potency is the fitted concentration of half-maximal effect; % is set by controls: 0 for no effect and ±100 for the full control effect; nearly all actives have a fitted effect of over 30% in size
Lassa entry inh = inhibitors of Lassa virus binding or cell entry | Lassa virus pseudotype entry inhibition, cell reporter | Potency, µM (doses to about 37.9 µM), inactives show at the highest dose activity change, negative = inhibition, actives largely listed as inhibitors | 300,000 tested, 1.2% active; calls by dose curve; tested in HEK293 cells; note: potency is the fitted concentration of half-maximal effect; % is set by controls: 0 for no effect and ±100 for the full control effect; nearly all actives have a fitted effect of over 50% in size
Shiga inhibitor = inhibitors of Shiga toxin in Vero cells; 290,000 tested, 9.2% active; inhibition, % at 38.7 µM; AID 2315; Vero cells, Shiga toxin protein synthesis inhibition reporter; in the data active = inhibition mostly above about 28%, no sharp cut-off; inactive = mostly below about 43%; note: 0% is about no effect
CHX counter = counter-screen for Shiga toxin inhibitors: cycloheximide protein synthesis inhibition; max response, %; 300,000 tested, 12% active; cell reporter, cycloheximide protein synthesis inhibition counterscreen; in the data active = max response mostly above about 13%, no sharp cut-off; inactive = mostly below about 14%; note: read at 38.3 µM for the half of the compounds with a filed dose; 0% is about no effect
Starred values were filed as active, the others as inactive; [ ] = another dose, or the depositor's remark. The sample as a whole holds a higher share of hits than the screen did.

What do the screens show for `COc1ccc(-c2cc(C(=O)Nc3ccccc3O)c3ccccc3n2)cc1OC`?
Vaccinia mCherry: -18%; Marburg entry inh: 1%[46.1 µM]; VACV Venus inh: 0%; Lassa entry inh: 0%[46.1 µM]; Shiga inhibitor: 10; CHX counter: 12

Results for O=C(COC(=O)c1ccccc1)NCc1ccco1 ?
Vaccinia mCherry: -20%; Marburg entry inh: 2%; VACV Venus inh: -8%; Lassa entry inh: 1%; Shiga inhibitor: -9; CHX counter: 1

What do the screens show for `CCC1CN(CCNC(=O)c2ccc(C#CC(C)(C)O)cc2)Cc2cc(OC)ccc2O1` (configuration not stated)?
Vaccinia mCherry: -15%; VACV Venus inh: -8%

What do the screens show for `O=C1c2ccccc2CN1CCSC(=S)N1CCSCC1`?
Shiga inhibitor: 157*; CHX counter: 48*

What do the screens show for `CCOC(=O)N1CCN(/C=C(\C#N)c2nc3ccccc3s2)CC1`?
Marburg entry inh: -5%; Lassa entry inh: inconclusive; Shiga inhibitor: 82*; CHX counter: 15*

How did COc1ccc(-c2nc(C3CCCCC3)no2)cc1OC do in these assays?
Vaccinia mCherry: -12%; Marburg entry inh: inconclusive; VACV Venus inh: -5%; Lassa entry inh: 49%[14.3 µM]; Shiga inhibitor: 163*; CHX counter: 53*

What do the screens show for `COc1ccc(-n2c(CNC(=O)c3cccc4ccccc34)nnc2SC)cc1`?
Vaccinia mCherry: -3%; VACV Venus inh: -15%

What do the screens show for `O=C(NC1CCCCC1)C(=O)c1c[nH]c2ccccc12`?
Vaccinia mCherry: -7%; Marburg entry inh: 5%; VACV Venus inh: -18%; Lassa entry inh: -23%; Shiga inhibitor: 69*; CHX counter: 32*

What do the screens show for `O=C(COC(=O)c1cccs1)Nc1nc(-c2ccccc2)cs1`?
Vaccinia mCherry: -9%; Marburg entry inh: 22%; VACV Venus inh: -10%; Lassa entry inh: inconclusive; Shiga inhibitor: 22; CHX counter: 1

How did C=CCC1(CC=C)CCCN1C(=O)C1CCC(=O)N(CCc2ccccc2)C1 (configuration not stated) do in these assays?
Vaccinia mCherry: -14%; Marburg entry inh: inconclusive; VACV Venus inh: 7%; Lassa entry inh: inconclusive; Shiga inhibitor: 102*; CHX counter: 77*

What do the screens show for `CC(OC(=O)c1ccc(=O)n(Cc2ccccc2)n1)C(=O)Nc1cccc(Cl)c1` (configuration not stated)?
Vaccinia mCherry: -10%; Marburg entry inh: 6%; VACV Venus inh: -13%; Lassa entry inh: 10%

How did COc1ccc(NC(=O)c2cc(F)cc(F)c2)cc1Cl do in these assays?
Marburg entry inh: 7%; Lassa entry inh: 11%; Shiga inhibitor: 82*; CHX counter: 27*

What do the screens show for `c1ccc2c3c([nH]c2c1)CCNC3`?
Vaccinia mCherry: inconclusive; Marburg entry inh: 4%[46.1 µM]; VACV Venus inh: 1%; Lassa entry inh: -1%[46.1 µM]; Shiga inhibitor: -6; CHX counter: -2

Results for O=C(NCCc1nc2ccccc2n1CCCOc1ccc2ccccc2c1)C1CCCCC1 ?
Vaccinia mCherry: 3.2µM*; VACV Venus inh: inconclusive

What do the screens show for `COC(=O)/C(=C\Nc1ccccc1N)c1ncc(C(F)(F)F)cc1Cl`?
Marburg entry inh: inconclusive; VACV Venus inh: -8%; Lassa entry inh: -11%; Shiga inhibitor: 101*; CHX counter: 68*

What do the screens show for `COc1cc(-c2nc(C)cnc2C)cc2c1OCCN(C(=O)Cc1cc(OC)c(OC)c(OC)c1)C2`?
Vaccinia mCherry: -9%; VACV Venus inh: 10%

How did CSc1ccc(CNC(=O)Cc2ccc(NC(=O)C3=C(C)OCCS3)cc2)cc1 do in these assays?
Shiga inhibitor: 55*; CHX counter: 24*

How did COc1ccccc1C1CCN(c2ccc([N+](=O)[O-])c(OC)c2)CC1 do in these assays?
Vaccinia mCherry: -15%; Marburg entry inh: 0%[14.2 µM]; VACV Venus inh: -14%; Lassa entry inh: -24%; Shiga inhibitor: 64*; CHX counter: 35*

Results for Cc1ccc(-c2c(C(=O)N/N=C/c3ccsc3)nnn2-c2nonc2N)cc1 ?
Vaccinia mCherry: inactive[7.34 µM]; VACV Venus inh: -10%[7.34 µM]; Shiga inhibitor: -14; CHX counter: -2

Results for S=c1nc(-c2ccccc2)c(-c2ccccc2)n[nH]1 ?
Vaccinia mCherry: inactive; VACV Venus inh: -12%; Shiga inhibitor: -13; CHX counter: -5

Results for CS(=O)(=O)N1CCN(c2ccc(NC(=S)NC(=O)c3cccs3)cc2)CC1 ?
Marburg entry inh: -2%; Lassa entry inh: 15%; Shiga inhibitor: 17; CHX counter: 16*

What do the screens show for `Nc1cc(N)nc(SCC(=O)N2CCc3ccccc32)n1`?
Marburg entry inh: 22%; VACV Venus inh: -11%; Lassa entry inh: 9%; Shiga inhibitor: 58*; CHX counter: 30*

How did CC(=O)c1c(C)[nH]c(C(=O)OCC(=O)c2ccc(Br)cc2)c1C do in these assays?
Vaccinia mCherry: -9%; VACV Venus inh: inconclusive

Results for CCCN1C(=O)S/C(=C/c2ccc(N3CCOCC3)o2)C1=O ?
Vaccinia mCherry: inconclusive; Marburg entry inh: -6%[46.1 µM]; VACV Venus inh: 80%; Lassa entry inh: 18%[46.1 µM]; Shiga inhibitor: 66*; CHX counter: 47*

How did CN(C)S(=O)(=O)c1cccc(NC(=O)COC(=O)/C=C/c2ccc3c(c2)OCO3)c1 do in these assays?
Vaccinia mCherry: inactive; Marburg entry inh: 9%[46.1 µM]; VACV Venus inh: -14%; Lassa entry inh: -11%[46.1 µM]; Shiga inhibitor: 71; CHX counter: 16*

How did O=C(Nc1cccc(-c2nc3ccccc3s2)c1)c1ccc2c(c1)OCO2 do in these assays?
Vaccinia mCherry: 0%; Marburg entry inh: 12%; VACV Venus inh: -21%; Lassa entry inh: 5%; Shiga inhibitor: -2; CHX counter: 15

What do the screens show for `Nc1ccc2nc(-c3cccnc3)[nH]c2c1`?
Vaccinia mCherry: -19%; Marburg entry inh: inconclusive; VACV Venus inh: -12%; Lassa entry inh: inconclusive; Shiga inhibitor: 13; CHX counter: 15*

Source: PubChem (National Center for Advancing Translational Sciences (NCATS))
